Common to all, as to test: qHTS profiling for inhibitors of Plasmodium falciparum proliferation (AID 504749); note: nearly all actives have a fitted effect of over 60% in size
Common to all, as to details: P. falciparum in erythrocytes, SYBR Green DNA, 72 h; series mostly up to 28.7 µM
A general note: In qHTS, concentration-response curves come from the screen itself.

One assay concerns CP237. An outline of the steps: (§1)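 Three-day growth assay of blood-stage parasites in erythrocytes (0.3% parasitemia, 2.5% hematocrit) at 37 C, 5% CO2, quantified by SYBR Green DNA staining after overnight detergent lysis.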
For another assay, the system named is CP238. The gist of the method: as §1
The next assay deals with CP250. The gist of the method:
as §1

Another assay relates to CP252. An outline of the steps:
as §1

The subject of a further assay is CP256. The gist of the method:
as §1

For a further assay, the system named is CP260. The gist of the method:
as §1

The next assay relates to CP262. The gist of the method:
as §1

In the next assay the test system is CP265. An outline of the steps: as §1
A further assay deals with CP268. An outline of the steps:
as §1

The next assay deals with CP286. The gist of the method: as §1
In the next assay the test system is CP291. An outline of the steps: as §1
Another assay deals with CP305. The gist of the method:
as §1

The test system of another assay is CP329. An outline of the steps:
as §1

A further assay concerns CP335. The gist of the method: as §1
Another assay concerns CP247. The gist of the method:
as §1

The subject of the next assay is CP266. The gist of the method: as §1
The subject of the next assay is CP269. An outline of the steps: as §1
The next assay deals with CP297. The gist of the method: as §1
The test system of another assay is CP315. An outline of the steps: as §1
The test system of another assay is CP325. An outline of the steps: as §1

The structures appear in SMILES notation. Records with an inconclusive call do not appear. The source made the active and inactive calls. Calls come from the whole dose curve; as a rule, active = well fitted inhibition curve with a large enough effect; inconclusive = small, poorly fitted or top-dose-only effect; inactive = flat fitted curve, though single readings scatter.
Potency is the fitted concentration of half-maximal effect.

Regarding `CN(c1nccc(=O)[nH]1)C1CCN(c2nc3ccccc3n2Cc2ccc(F)cc2)CC1`, the Potency entry in the assay on CP237, with CP238, in the assay on CP250, in the assay on CP252, in the assay with CP256 and with CP260 was “inactive” throughout. Also, the Potency entry in the assay on CP262, in the assay with CP265, in the assay with CP268, in the assay with CP286, with CP291 and in the assay on CP305 was “inactive” each time. Also, the Potency entry in the assay on CP329 and in the assay on CP335 was “inactive” each time.
Consider `O=C(OC1C[C@H]2CC[C@@H](C1)[N+]21CCCC1)C(O)(c1ccccc1)c1ccccc1` (stereo not given in full), for which the Potency in the assay with CP238 was 3.55 µM (active); in the assay with CP256, 3.55 µM (active); in the assay on CP262, 4.26 µM (active); with CP265 it was 3.98 µM (active); in the assay on CP286 it was 3.98 µM (active); in the assay with CP305, 4.26 µM (active). Besides, the figures for the Potency in the assay on CP329 and with CP335 were 4.78 µM (active) and 4.26 µM (active), respectively.
Take `O=c1oc2cc(O)ccc2s1`: the Potency entry with CP237, in the assay on CP238, in the assay on CP247, in the assay with CP252, in the assay on CP256 and in the assay with CP260 was “inactive” in each case. Further, the Potency entry with CP262, with CP265, in the assay with CP266, in the assay with CP268, in the assay on CP269 and in the assay with CP286 was “inactive” throughout. The Potency result in the assay on CP291, with CP297, with CP305, in the assay on CP315, in the assay on CP325 and in the assay with CP329 was “inactive” in each case. In the assay with CP335, the Potency entry is “inactive”.
For the compound `COc1ccc2cc([C@H](C)C(=O)O)ccc2c1`, the Potency entry in the assay with CP238, with CP247, in the assay on CP250, in the assay with CP252, with CP256 and in the assay with CP262 was “inactive” throughout. Also, the Potency entry in the assay with CP265, in the assay with CP266, in the assay on CP268, in the assay on CP269, in the assay with CP291 and in the assay with CP297 was “inactive” throughout. Besides, the Potency entry with CP305, in the assay on CP315, in the assay with CP325 and with CP329 was “inactive” in each case.
As for `COCCCOc1ccnc(CS(=O)c2nc3ccccc3[nH]2)c1C` (stereo not given), the Potency result in the assay with CP238, with CP250, in the assay on CP252, in the assay with CP256, with CP262 and in the assay with CP265 was “inactive” each time. The Potency entry with CP266, in the assay with CP268, with CP286, in the assay with CP291, in the assay on CP305 and in the assay with CP315 was “inactive” each time. Further, the Potency result in the assay with CP325, in the assay with CP329 and with CP335 was “inactive” each time.
In the case of `COC1=C(OC)C(=O)C(CCCCCCCCCCO)=C(C)C1=O`, the Potency result in the assay with CP237, with CP238, in the assay with CP250, in the assay on CP252, in the assay on CP256 and in the assay with CP260 was “inactive” throughout. Further, the Potency result in the assay with CP262, with CP265, in the assay on CP266, in the assay on CP268, in the assay with CP269 and in the assay with CP286 was “inactive” in each case. Also, the Potency result in the assay on CP291, in the assay on CP297, in the assay with CP305, in the assay with CP315, in the assay on CP325 and in the assay with CP329 was “inactive” throughout. For the same compound, the Potency result in the assay with CP335 is “inactive”.
On to `Cc1c(C(=O)NN2CCCCC2)nn(-c2ccc(Cl)cc2Cl)c1-c1ccc(Cl)cc1`, for which the Potency with CP237 is 12.6 µM (active); in the assay on CP247 it was 7.94 µM (active); in the assay on CP256, 11.2 µM (active); in the assay on CP265, 11.2 µM (active); with CP297, 19 µM (active). Also, the Potency result in the assay with CP262 is “inactive”.
As for `CN1CCC(=C2c3ccccc3CCc3sccc32)CC1`, the Potency entry in the assay on CP250, in the assay on CP262, in the assay on CP297, with CP315 and with CP329 was “inactive” in each case.
Take `O=C(O)c1cn(-c2ccc(F)cc2)c2cc(N3CCNCC3)c(F)cc2c1=O`: the Potency result in the assay on CP247, with CP250 and in the assay with CP266 was “inactive” each time.
Regarding `N=C(N)c1ccc2cc(OC(=O)c3ccc(N=C(N)N)cc3)ccc2c1`, the Potency was 7.08 µM (active) in the assay with CP237, 8.91 µM (active) with CP247, 4.47 µM (active) with CP286 and 4.78 µM (active) in the assay on CP305. Besides, the Potency result with CP250 is “inactive”.
For the compound `Cc1ccc(NC(=O)c2ccc(CN3CCN(C)CC3)cc2)cc1Nc1nccc(-c2cccnc2)n1`, the Potency is 8.91 µM (active) in the assay with CP237, 15.1 µM (active) in the assay with CP269 and 11.2 µM (active) with CP286.
Consider `NNc1nncc2ccccc12`, for which the Potency entry in the assay with CP238, with CP252, in the assay on CP262, with CP266, in the assay on CP291 and in the assay with CP297 was “inactive” each time. Besides, the Potency result in the assay on CP315 and in the assay with CP329 was “inactive” each time.
As for `CCCCCCCCOc1ccccc1C(=O)Nc1ccc(C(=O)OCC[N+](C)(CC)CC)cc1`, the Potency is 7.94 µM (active) with CP237; 8.91 µM (active) in the assay with CP238; 10 µM (active) in the assay on CP247; 7.08 µM (active) with CP260; 6.31 µM (active) in the assay on CP286; 6.01 µM (active) with CP335. For the same compound, the Potency result in the assay with CP262 was “inactive”.
Take `CN(C)CCc1c[nH]c2ccc(Cn3cncn3)cc12`: the Potency entry in the assay with CP237, in the assay on CP238, in the assay on CP247, in the assay with CP252, in the assay with CP256 and in the assay with CP260 was “inactive” each time. For the same compound, the Potency entry in the assay with CP262, in the assay with CP265, in the assay on CP266, with CP268, in the assay on CP269 and with CP286 was “inactive” each time. In addition, the Potency result in the assay with CP291, in the assay on CP297, with CP305, in the assay with CP315, with CP325 and with CP329 was “inactive” throughout. Also, the Potency result in the assay with CP335 was “inactive”.
Regarding `Cc1cc(C2CCCCC2)n(O)c(=O)c1`, the Potency was 3.55 µM (active) with CP252; 5.73 µM (active) in the assay with CP269; 7.21 µM (active) in the assay on CP297; 5.73 µM (active) in the assay on CP305; 2.28 µM (active) in the assay on CP315; 5.73 µM (active) with CP325.
For `CC[C@]1(O)C[C@H]2CN(CCc3c([nH]c4ccccc34)[C@@](C(=O)OC)(c3cc4c(cc3OC)N(C=O)[C@H]3[C@@](O)(C(=O)OC)[C@H](OC(C)=O)[C@]5(CC)C=CCN6CC[C@]43[C@@H]65)C2)C1`, the Potency in the assay with CP237 is 0.0501 µM (active); in the assay with CP238 it was 2.24 µM (active); with CP250 it was 3.55 µM (active); with CP252, 3.55 µM (active); in the assay with CP256, 2.24 µM (active); in the assay on CP260 it was 0.0794 µM (active). Moreover, the Potency with CP286 was 0.0708 µM (active); in the assay with CP291, 3.38 µM (active); in the assay with CP297, 3.01 µM (active).
For `Cn1c(NCCN(CCO)CCCc2ccc([N+](=O)[O-])cc2)cc(=O)n(C)c1=O`, the Potency entry in the assay with CP237, with CP238, in the assay with CP250, in the assay on CP252, with CP256 and with CP260 was “inactive” throughout. The Potency result in the assay on CP262, in the assay on CP265, in the assay with CP266, with CP268, with CP269 and in the assay with CP286 was “inactive” in each case. The Potency result with CP291, with CP297, in the assay on CP305, with CP315, in the assay on CP325 and in the assay with CP329 was “inactive” in each case. Besides, the Potency result in the assay with CP335 was “inactive”.
For `Cc1nc2n(c(=O)c1CCN1CCC(c3noc4cc(F)ccc34)CC1)CCCC2`, the Potency result in the assay on CP238, in the assay on CP247, with CP250, in the assay with CP252, with CP256 and in the assay on CP262 was “inactive” each time. Moreover, the Potency entry in the assay on CP265, in the assay with CP266, in the assay on CP268, in the assay on CP269, in the assay on CP291 and in the assay on CP297 was “inactive” each time. Also, the Potency result with CP305, with CP315, in the assay with CP325 and with CP329 was “inactive” in each case.
Turning to `CCC[C@@H]1C[C@@H](C(=O)N[C@@H]([C@H]2O[C@H](SC)[C@H](O)[C@@H](O)[C@H]2O)[C@@H](C)O)N(C)C1`, the Potency result in the assay with CP250 was “inactive”. In addition, the Potency is 0.398 µM (active) with CP256 and 2.39 µM (active) in the assay on CP262.

For the origin of these results see PubChem BioAssay (NCATS).
